Compound activity from PubChem.
An excerpt weighted towards active compounds, which were near 5.9% of everything screened.
Rtt109 Vps75 = blocks Candida albicans Rtt109/Vps75 acetyltransferase activity. Q5AAJ8. purified Rtt109/Vps75, ThioGlo CoA-SH fluorescence, 4 h. inhibition, % at 34.9 µM. 330,000 compounds, 0.16% hits;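 active = inhibition of at least 50% in every replicate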
LANA-H2B inh = blocks KSHV LANA binding to histone H2A/H2B. inhibition, % (test concentration not listed). 320,000 compounds, 0.6% hits. cell-free LANA-H2A/H2B peptide, fluorescence polarization. Q9QR71; in the data active = inhibition mostly above about 10%, no sharp cut-off; inactive = mostly below about 6.7%
PRMT1 FP inh = inhibitors of human PRMT1. Q99873. recombinant PRMT1, activity-based probe fluorescence polarization. inhibition, % at 2.79 µM. 370,000 compounds, 1.3% hits. AID 652257;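 active = inhibition above about 21% made by adding two undisclosed values, limit read from the data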
ALR inh = blocks human ALR sulfhydryl oxidase activity. P55789. purified ALR, DTT oxidation, H2O2 HRP-luminol luminescence. inhibition, % (concentration not given with the values). 290,000 compounds, 3.8% hits. AID 485317;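 active = mean replicate inhibition above about 79%, with every replicate also reaching it, limit read from the data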
Target sequence (P55789 whole entry, looked up): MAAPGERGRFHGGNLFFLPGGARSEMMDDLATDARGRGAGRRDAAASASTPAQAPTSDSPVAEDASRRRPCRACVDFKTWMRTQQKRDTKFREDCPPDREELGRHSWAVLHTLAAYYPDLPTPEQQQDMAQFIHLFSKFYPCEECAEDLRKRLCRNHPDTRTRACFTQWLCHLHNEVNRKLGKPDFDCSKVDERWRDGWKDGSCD
ABHD5-PLIN5 inh = inhibitors of human ABHD5-perilipin-5 interaction. Q00G26+Q8WTS1. Split G. princeps luciferase complementation, luminescence, 4 h. inhibition, % at 4 µM. 360,000 compounds, 0.78% hits;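 active = inhibition above the mean inhibition across every tested compound plus 3 SD, cut at about 22% in these data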;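 also: 0% = DMSO only wells and the 100% control is not disclosed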
rCAG RNA binder = molecules binding r(CAG) RNA repeats | r(CAG) RNA repeat, TO-PRO-1 dye displacement fluorescence | inhibition, % at 3 µM | 370,000 compounds, 1.3% hits;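 active = inhibition above the plate cutoff, the mean of all test compounds on that plate plus 3 SD, cut at about 35% in these data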;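 also: 0% = DMSO alone and 100% = 100 µM mitoxantrone as full dye displacement; higher means more dye released from RNA so lower well fluorescence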
* hit, by the source's call; / = no result given; + = active, no number.

SMILES | Rtt109 Vps75 | LANA-H2B inh | PRMT1 FP inh | ALR inh | ABHD5-PLIN5 inh | rCAG RNA binder
Oc1cccc(Nc2ncnc3ccccc23)c1 | -3.1 | 1.7 | 0.9 | 71.0 | 4.7 | 2.2
Cc1oc2cc(O)ccc2c(=O)c1-c1nncn1-c1ccccc1 | 48.0 | 9.0 | 52.3* | -8.8 | 3.7 | -40.7
S=c1[nH]nc(CCc2ccccc2)n1Cc1ccccc1 | -10.1 | -7.2 | -0.8 | -0.1 | -8.8 | -2.5
CC1=CC(O)(c2ccccn2)P(=O)(c2ccccc2)C=C1C (centres undefined) | / | / | 6.4 | / | / | 0.3
O=c1c2oc3ccccc3c2[nH]c(=S)n1-c1ccccc1 | -0.3 | -1.9 | 6.0 | 92.1* | 3.2 | 1.4
COc1ccc(NCc2nnc(SCC(=O)Nc3ccccc3)n2C)cc1 | / | 4.0 | -1.1 | 94.3* | -5.1 | -0.3
Cc1ccc(Nc2nc(-c3ccccc3)c(CC(=O)O)s2)cc1 | / | 3.1 | -2.8 | -0.3 | -43.4 | 9.2
Cc1ccsc1/C=N/N1CCN(c2ccccc2)CC1 | -8.3 | 2.5 | -0.4 | 12.8 | 1.6 | -5.8
CC(C)(C)NC(=O)C[C@H]1C[C@H](C(=O)N2CCOCC2)[C@@]2(CCC3CCCC3)c3[nH]c4cc(-c5ccco5)ccc4c3CCN2C1=O | 7.9 | / | / | / | 31.9* | /
COc1ccc2[nH]cc(C(O)CN3CCN(c4ccccc4F)CC3)c2c1 (centres undefined) | 2.1 | -1.3 | 0.9 | -3.4 | 5.3 | 7.0
CCN(CC)CCN(C(=O)/C=C/c1cccs1)c1nc2ccc(F)cc2s1 | -11.6 | 2.5 | 4.5 | 3.1 | 0.4 | 2.2
CCOC(=O)c1ccc(N=C2C(=S)N(c3ccc(C(=O)OCC)cc3)C(=N)N2/N=C/c2ccccc2)cc1 | 63.7* | 2.7 | 0.5 | 11.2 | -21.4 | 12.1
COc1ccc(CC(=O)N2CCN(c3ccc(C4=NNC(=O)CC4C)cc3)CC2)cc1 (centres undefined) | 2.8 | 12.4 | 1.3 | 87.8* | 0.7 | -8.3
CCN(CC)C(=O)C1=C(C)N(Cc2ccc(OC)cc2)C(=O)C(CC(=O)NCC2CCCCC2)C1 (centres undefined) | / | / | -3.9 | / | -3.5 | -0.8
Oc1ccc(-c2csc(-c3ccccc3)n2)cc1O | 17.1 | -0.5 | 11.4 | 98.9* | -3.0 | 23.6
COc1cccc(CNc2ccc3c(c2)nc(C)n3C)c1OC | -1.8 | 4.2 | 0.1 | 99.2* | -1.5 | 6.4
CN1C(=O)NC(c2ccccc2)(C(F)(F)F)S/C1=C(/C#N)c1nnc(N2CCOCC2)n1-c1ccccc1 (centres undefined) | 3.3 | -2.0 | 2.1 | 7.7 | 5.8 | -1.3
Cc1ccc(CN(C(=O)c2ccccc2C)C2CCS(=O)(=O)C2)o1 (centres undefined) | 72.5* | 3.7 | 12.5 | 0.1 | 9.8 | -4.7
O=C(NCCSc1ccccn1)c1ccc(Cl)cc1 | 8.4 | 1.9 | 3.5 | -17.7 | 1.2 | 1.3
CCCCc1c(O)nc(SCCN(C)C)n(-c2ccccc2)c1=O | -20.0 | 6.0 | 24.2* | 10.1 | -5.6 | -0.5
O=C(Nc1ccnn1C1CCN(C(=O)c2cccnc2)CC1)c1cccc(F)c1 | / | / | 2.5 | / | 3.7 | 2.7
CC(=O)SC1CC(=O)N(c2ccc(C(C)(C)C)cc2)C1=O (centres undefined) | -0.9 | -8.5 | 12.3 | 98.0* | -58.6 | -4.3
COC(=O)C1CN(Cc2ccccc2)CCS(=O)(=O)N1Cc1ccc(OC)cc1 (centres undefined) | / | / | -5.3 | / | / | -0.4
O=C(COC(=O)CCC(=O)c1ccc(F)cc1)NCCc1ccccc1 | -2.7 | 0.3 | 1.4 | -0.7 | 3.8 | 0.6
COC(=O)[C@@]12C[C@@H](CC(=O)NCCc3ccccc3OC)C(=O)N(Cc3ccccc3)C1=CCC(C)(C)C2 | / | / | -0.8 | / | -4.1 | 2.0
SMILES | Rtt109 Vps75 | LANA-H2B inh | PRMT1 FP inh | ALR inh | ABHD5-PLIN5 inh | rCAG RNA binder
C=CCN(Cc1ccc(OC)cc1OC)C(C#CCCCC)c1ccccc1 (centres undefined) | / | / | -1.5 | / | / | /
COCCNC(=O)CSCc1nc(-c2ccc(SC)cc2)oc1C | -0.2 | -1.2 | 8.5 | 99.8* | 7.0 | -2.8
CCOC(=O)c1c(CCl)nc2ccccc2c1-c1ccccc1 | -7.0 | 7.7 | 3.5 | 95.5* | -3.9 | -3.3
O=C(O)Cn1cc(C(=S)N2CCOCC2)c2ccccc21 | -5.7 | 0.6 | 16.9 | 98.3* | 3.0 | 0.7
C/C(=N\Nc1ccc(Cl)cc1)c1ccccn1 | 3.3 | -1.6 | 1.9 | 99.7* | 1.4 | 3.1
CC(C)C(c1nnnn1C1CCCCC1)N1CCOCC1 (centres undefined) | / | 18.9* | -2.6 | 0.0 | 3.8 | -2.8
